Consider nine molecules from PubChem BioAssay (EPA / NIEHS).

Molecules are shown by their SMILES. Records with an inconclusive call do not appear. Active and inactive are the calls of the source. How the source made its calls: active means hit-call score of the fitted dose curve at least 0.9, where 1 is the maximum; inconclusive means response in the unintended direction; inactive means score below 0.9.

The target of the first assay is rat Monoamine Oxidase, MAO-B, Peripheral (MAOBP), Maob (gene 25750) (UniProt P19643). Briefly: NVS_ENZ_rMAOBP: NovaScreen (NVS) Enzymatic Assay for rat Monoamine Oxidase, MAO-B, Peripheral (MAOBP) (AID 2283242).
Sequence of rat Monoamine Oxidase, MAO-B, Peripheral (MAOBP), Maob (gene 25750) (P19643 whole entry, looked up): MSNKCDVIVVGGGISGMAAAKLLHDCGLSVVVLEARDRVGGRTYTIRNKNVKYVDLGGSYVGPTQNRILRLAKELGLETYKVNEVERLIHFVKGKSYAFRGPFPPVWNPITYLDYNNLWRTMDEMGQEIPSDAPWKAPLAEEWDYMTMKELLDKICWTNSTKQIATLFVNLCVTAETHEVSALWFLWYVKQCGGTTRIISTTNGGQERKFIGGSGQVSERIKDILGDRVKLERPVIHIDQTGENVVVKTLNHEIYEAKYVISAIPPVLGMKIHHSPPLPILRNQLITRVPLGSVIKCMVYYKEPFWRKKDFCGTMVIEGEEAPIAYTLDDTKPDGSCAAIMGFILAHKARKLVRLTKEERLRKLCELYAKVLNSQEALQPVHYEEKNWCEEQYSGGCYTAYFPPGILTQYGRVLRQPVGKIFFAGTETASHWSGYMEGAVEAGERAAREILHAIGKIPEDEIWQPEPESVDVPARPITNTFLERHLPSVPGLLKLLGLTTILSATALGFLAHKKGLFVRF
With `CC(C)N1C(=O)N(c2ccccc2)CSC1=NC(C)(C)C`, the outcome was inactive.

As for `CNC(=O)Oc1cccc2ccccc12`, the half-maximal activity concentration (AC50) (in general, the concentration at which the activity in the assay is half-maximal) was 25 µM (active).

On to `COc1ccc(-c2ccccc2)cc1NNC(=O)OC(C)C`, for which the AC50 is 0.139 µM (active).

`COP(=S)(OC)SCn1nnc2ccccc2c1=O`: the molecule was classed as inactive.

Turning to `CN=C=S`, the molecule was classed as inactive.

In a further assay the test system is rat Monoamine Oxidase, MAO-A, Central (MAOAC), gene 29253. Briefly: NVS_ENZ_rMAOAC: NovaScreen (NVS) Enzymatic Assay for rat Monoamine Oxidase, MAO-A, Central (MAOAC) (AID 2283243).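 Further: potency refers to inhibition seen as signal drop below DMSO baseline.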 On the procedure:
NVS_ENZ_rMAOAC is a biochemical, single-readout assay that uses extracted gene-proteins from Rat brain in a tissue-based cell-free assay. Measurements were taken 1.5 hours after chemical dosing in a 96-well plate.NVS_ENZ_rMAOAC is one of one assay component(s) measured or calculated from the NVS_ENZ_rMAOAC assay. It is designed to make measurements of enzyme activity, a form of enzyme reporter, as detected with scintillation counting signals by Lysate-based radiodetection technology.Data from the assay component NVS_ENZ_rMAOAC was analyzed into 1 assay endpoint. This assay endpoint, NVS_ENZ_rMAOAC, was analyzed in the positive analysis fitting direction relative to DMSO as the negative control and baseline of activity. Using a type of enzyme reporter, loss-of-signal activity can be used to understand changes in the enzymatic activity as they relate to the gene Maoa. Furthermore, this assay endpoint can be referred to as a primary readout, because this assay has produced multiple assay endpoints where this one serves a enzymatic activity function. To generalize the intended target to other relatable targets, this assay endpoint is annotated to the oxidoreductase intended target family, where the subfamily is monoamine oxidase.
Binding assays used specific radioligands (tritiated, iodinated) with non-radioactive competitive displacement ligands in agonist or antagonist protocols (as indicated) and various reference compounds and inhibitors to titrate specific binding to receptors and transporters. Most enzyme assays (CYPs, kinases, phosphatases, proteases, HDACs) used recombinant protein and specific substrates (fluorescence mostly, some colorimetric and radioactive) and inhibitors, followed by a biochemical separation of substrate and product. All assays for the biochemical HTS were initially run in duplicate at a single concentration (10 uM for CYP450 assays and 25 uM for all others). […] Each assay was run with positive and negative controls, and concurrent controls on every plate. The follow-up (secondary) screen tested active chemical-pairs in concentration series, as well as a few additional assays not tested in the primary screen, some selected negative inactives, and several cases re-run in the concentration series for confirmatory purposes.
For the molecule `N#Cc1c(Cl)cccc1Cl`, the result was inactive.

For `CNC(=O)Oc1cccc2ccccc12`, the AC50 is 13.8 µM (active).

In the case of `Cc1ccc(N=CN(C)C=Nc2ccc(C)cc2C)c(C)c1`, the concentration at half-maximal activity (AC50) was 1.66 µM (active).

In the case of `COc1ccc(-c2ccccc2)cc1NNC(=O)OC(C)C`, the concentration at half-maximal activity (AC50) was 0.599 µM (active).

On to `Cc1nc(N(C)C)nc(OC(=O)N(C)C)c1C`, for which the half-maximal activity concentration (AC50) was 12.8 µM (active).

`N#Cc1c[nH]cc1-c1cccc2c1OC(F)(F)O2`: the call was inactive.
